Results filed as inconclusive are left out. The source made the active and inactive calls. Calls follow the shape of the dose curve; as a rule, active = well fitted inhibition curve with a large enough effect; inconclusive = small, poorly fitted or top-dose-only effect; inactive = flat fitted curve, though single readings scatter.
Key:
Test in all cases: qHTS profiling for inhibitors of Plasmodium falciparum proliferation (AID 504749); also: nearly all actives have a fitted effect of over 60% in size
Conditions in all cases: P. falciparum in erythrocytes, SYBR Green DNA, 72 h; series mostly up to 28.7 µM
[1] = test system: CP262
How it was run: (§1)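 P. falciparum-infected erythrocytes (0.3% parasitemia, 2.5% hematocrit) incubated with compound 72 h at 37 C, 5% CO2. Parasite DNA detected by SYBR Green after lysis, overnight at room temperature; normalised to 0.29 uM artemisinin and DMSO.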

[2] = test system: CP265
How it was run: as §1

[3] = test system: CP268
How it was run: as §1

[4] = test system: CP269
How it was run: as §1

[5] = test system: CP286
How it was run: as §1

[6] = test system: CP291
How it was run: as §1

[7] = test system: CP297
How it was run: as §1

[8] = test system: CP305
How it was run: as §1

[9] = test system: CP315
How it was run: as §1

[10] = test system: CP325
How it was run: as §1

[11] = test system: CP329
How it was run: as §1

[12] = test system: CP335
How it was run: as §1

[13] = test system: DFO2036
How it was run: as §1

[14] = test system: DIV14
How it was run: as §1

[15] = test system: DIV17
How it was run: as §1

[16] = test system: Dd2
How it was run: as §1

[17] = test system: ECU
How it was run: as §1

[18] = test system: FAB9
How it was run: as §1

[19] = test system: DIV30
How it was run: as §1

[20] = test system: CP266
How it was run: as §1

Measured: Potency
Potency is read from the fitted curve at half-maximal effect.

COc1cc(CNC(=O)CCCC/C=C/C(C)C)ccc1O
inactive: [1] | [2] | [3] | [4] | [5] | [6] | [7] | [8] | [9] | [10] | [11] | [12] | [13] | [14] | [15] | [16] | [17] | [18]

CC(=O)[C@]1(O)Cc2c(O)c3c(c(O)c2[C@@H](O[C@H]2C[C@H](N)[C@H](O)[C@H](C)O2)C1)C(=O)c1c(O)cccc1C3=O
active: [1] 15.1 µM | [3] 12 µM | [4] 9.53 µM | [5] 2.24 µM | [6] 9.53 µM | [7] 13.5 µM | [8] 7.57 µM | [10] 15.1 µM | [12] 5.36 µM | [13] 7.94 µM | [14] 4.26 µM | [15] 4.78 µM | [16] 3.16 µM

Cc1nc2ccccc2n1Cc1ccc(Cl)cc1
inactive: [3] | [4] | [5] | [6] | [7] | [8] | [9] | [14] | [15] | [19] | [16] | [18]

O=C1CN(/N=C/c2ccc(-c3ccc([N+](=O)[O-])cc3)o2)C(=O)N1
inactive: [2] | [20] | [3] | [4] | [5] | [6] | [7] | [8] | [9] | [10] | [11] | [12] | [13] | [19] | [16] | [17] | [18]

CCCCCC[C@@H](O)C/C=C\CCCCCCCC(=O)O
inactive: [1] | [2] | [3] | [4] | [5] | [6] | [7] | [8] | [9] | [10] | [11] | [12] | [13] | [14] | [15] | [19] | [16] | [17] | [18]

CCCC(=O)OC[C@@H](OC(=O)CCC)[C@@H](OC(=O)CCC)[C@H](Cn1c2nc(=O)[nH]c(=O)c-2nc2cc(C)c(C)cc21)OC(=O)CCC
inactive: [1] | [20] | [3] | [4] | [6] | [7] | [9] | [10] | [11] | [14] | [19]
active: [16] 11.2 µM

Nc1c(CC(=O)O)cccc1C(=O)c1ccc(Br)cc1
inactive: [1] | [2] | [20] | [3] | [4] | [5] | [6] | [8] | [9] | [10] | [11] | [12] | [13] | [14] | [15] | [19] | [16] | [17] | [18]

Nc1cc(-c2ccncc2)c[nH]c1=O
inactive: [1] | [2] | [20] | [3] | [4] | [5] | [6] | [7] | [8] | [9] | [10] | [11] | [12] | [13] | [15] | [19] | [16] | [17] | [18]

CN1[C@@H](CC(=O)c2ccccc2)CCC[C@H]1C[C@H](O)c1ccccc1
active: [14] 13.5 µM | [15] 10.7 µM | [16] 10 µM
inactive: [1] | [20] | [3] | [4] | [7] | [9] | [10] | [12] | [18]

O=C(CCN1CCN(CCO)CC1)N1c2ccccc2Sc2ccc(C(F)(F)F)cc21
inactive: [3] | [7] | [8] | [9] | [11] | [18]
active: [2] 3.98 µM | [5] 12.6 µM | [14] 9.53 µM | [15] 9.53 µM | [16] 11.2 µM

— PubChem BioAssay (NCATS)
